According to PubChem BioAssay (NCI):
About 79,000 compounds went through this panel and 15% of them were active in at least one assay; those are over-represented in the sample as a whole. Rule as the data show it: active = growth inhibition above about 70%; inactive = the rest.

Experiments:
[1] = NCI Yeast Anticancer Drug Screen. Data for the rad50 strain (AID 155);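 also: 0% = growth of vehicle-only cultures of the same strain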; details: S. cerevisiae rad50 strain growth inhibition; at 50.0 µM; stronger effect = higher value
In short: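 Vehicle-treated cultures provide the reference for the growth inhibition reported for compound-exposed, repair-deficient yeast.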

[2] = NCI Yeast Anticancer Drug Screen. Data for the mec2-1 strain (AID 157); details: S. cerevisiae mec2-1 strain, at 50.0 µM, stronger effect = higher value
In short: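 Each compound was tested on mec2-1 yeast, a strain altered in DNA damage repair or cell cycle control. Growth inhibition is reported relative to vehicle.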

[3] = NCI Yeast Anticancer Drug Screen. Data for the sgs1 mgt1 strain (AID 161);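 also: 0% = growth of cultures given vehicle only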; details: S. cerevisiae sgs1 mgt1 strain, at 50.0 µM, stronger effect = higher value
In short: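 Test agents were incubated with a DNA-repair-mutant yeast strain. Growth was then read and compared against vehicle-treated controls.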

[4] = NCI Yeast Anticancer Drug Screen. Data for the cln2 rad14 strain (AID 165);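 also: 0% = growth equal to vehicle treated cultures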; details: S. cerevisiae cln2 rad14 strain, at 50.0 µM, stronger effect = higher value
In short: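 Test compounds were added to cln2 rad14 yeast cultures; inhibition of growth was then determined by comparison with vehicle treatment.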

[5] = NCI Yeast Anticancer Drug Screen. Data for the bub3 strain (AID 167); details: S. cerevisiae bub3 mutant strain, at 50.0 µM, stronger effect = higher value
In short: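 Mutant yeast screening strain plus compound; vehicle-treated cultures serve as the 0% inhibition reference.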

[6] = NCI Yeast Anticancer Drug Screen. Data for the mlh1 rad18 strain (AID 175); details: S. cerevisiae mlh1 rad18 strain growth inhibition; at 50.0 µM; stronger effect = higher value
In short: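 Inhibition values reflect reduced growth of mutant yeast versus vehicle-treated controls following compound exposure; the mutations affect DNA damage repair.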

Measured: growth inhibition

Cc1ccc(S(=O)(=O)NC(CCC(=O)NN)C(=O)NN)cc1 (stereo unspecified)
inactive: [1] 9.55% | [2] 7.2% | [3] -15.2% | [4] 5.95% | [5] -1.8% | [6] -43.4%

CCN(CC)CCOC(=O)C(S)(c1ccccc1)C1CCCCC1 (stereo unspecified)
inactive: [1] 13.8% | [2] -7.3% | [3] 1% | [4] -12.8% | [5] -12.7% | [6] 16.9%

O=C(O)c1c(CN2CCOCC2)c(O)c(O)c(O)c1CN1CCOCC1
inactive: [1] -1.2% | [2] 0.15% | [3] -7.1% | [4] -2.3% | [5] 1.3% | [6] 5.5%

COc1cc(Br)c(C=O)cc1OC
inactive: [1] 10.5% | [2] 22.9% | [3] 13.6% | [4] -16.1% | [5] 2.95% | [6] 5.5%

COc1cc2c(cc1O)C(=O)CCC(C(=O)O)=C2
inactive: [1] 14.2% | [2] -12.8% | [3] 3.65% | [4] -14.8% | [5] 2% | [6] 14.6%

COc1ccc(OC)c(/C=C/c2ccc(NC(=O)Nc3ccccc3Cl)cc2)c1
inactive: [1] 10.8% | [2] 2.3% | [3] -7.9% | [4] -39.1% | [5] 1.2% | [6] 13.8%

C[Si](C)(C)CCCO
inactive: [1] 0.25% | [2] 17.8% | [3] 3.3% | [4] 6.9% | [5] 9.25% | [6] 10%

Oc1ccc(Cl)cc1/C=N/NC(=S)Nc1cccc2cccnc12
inactive: [1] 24.1% | [2] 12.6% | [3] 10.7% | [4] 20.6% | [5] 20.1% | [6] 15.7%

NC(CCCCC(N)C(=O)c1ccccc1)C(=O)c1ccccc1 (stereo unspecified)
inactive: [1] -11.9% | [2] -7.45% | [3] -4.85% | [4] -15.9% | [5] 1.55% | [6] 3.25%

COc1ccc(CCN2C(=O)C(=O)N(C(C)C)C2=O)cc1OC
inactive: [1] 7.9% | [2] 1.6% | [3] 13% | [4] 16.4% | [5] 4.85% | [6] 14.7%

CN(C)CCN(CCN(C)C)CCN(C)C
inactive: [1] 6.85% | [2] -21.5% | [3] 12.3% | [4] 9.45% | [5] 25.1% | [6] 14.6%

Cc1ccc2nc(C)cc(NC(=O)c3ccccc3)c2c1
inactive: [1] 13.6% | [2] 8.45% | [3] 8.55% | [4] -18.1% | [5] -5.3% | [6] 24.2%

CCOC(=O)C(C)(C)Oc1ccc2c(C)c(-c3ccc(Cl)cc3)c(=O)oc2c1
inactive: [1] -1.7% | [2] -26.4% | [3] -1.25% | [4] -41.2% | [5] -47.6% | [6] -10.9%

N#CC1=C(N)CCC(C#N)(c2ccccc2)C1 (stereo unspecified)
inactive: [1] 2.4% | [2] 2% | [3] 22.4% | [4] 14.8% | [5] 22.8% | [6] 8.2%

CCCCCCC(/C=N\N=C\c1ccco1)=C\c1ccccc1
inactive: [1] -2.7% | [2] 6.15% | [3] 1.25% | [4] 2.75% | [5] 16.9% | [6] -7.8%

CN1CCCCC(C#N)(c2ccccc2)CC1 (stereo unspecified)
inactive: [1] -5.25% | [2] 14.1% | [3] 7.85% | [4] -2.2% | [5] 0.8% | [6] 21.4%

c1ccc(N=C(N2CCCC2)N(CCN2CCCC2)c2ccccc2)cc1
inactive: [1] -39.4% | [2] -58.1% | [3] -36.4% | [4] 1.35% | [5] -14.2% | [6] -28.2%

COc1ccc(Nc2nnc(-c3nsc4ccccc34)s2)cc1
inactive: [1] -2.5% | [2] -28.4% | [3] -37.9% | [4] 22.2% | [5] -27.9% | [6] -24.9%

CCCCN=Cc1ccc(Cl)cc1
inactive: [1] -2.65% | [2] -24.1% | [3] -32.1% | [4] 6.5% | [5] -19.9% | [6] -6%

NC(=O)C[n+]1cccc(C(=O)Nc2ccc(Cl)cc2)c1
inactive: [1] 2.3% | [2] 9.3% | [3] 3.95% | [4] -23.4% | [5] 29.2% | [6] -0.75%

Oc1cc2c(cc1O)C1c3ccc(O)c(O)c3OCC1(O)C2 (stereo unspecified)
inactive: [1] 21.9% | [2] 13% | [3] 22.7% | [4] -1% | [5] 9.4% | [6] 22.4%

CS(=O)(=O)OCCCSCCSCCCOS(C)(=O)=O
inactive: [1] -4% | [2] -0.05% | [3] 3.1% | [4] -4.8% | [5] -11.2% | [6] -10.1%

Cc1cc(Cl)ccc1N=C1NC(=O)C(CC(=O)Nc2cccc(Cl)c2)S1 (stereo unspecified)
inactive: [1] 28.6% | [2] 15% | [3] -8.85% | [4] 27.6% | [5] 1.8% | [6] 10.2%

O=C([O-])C(=O)[N-]CCC[N-]C(=O)C(=O)[N-]CCC[N-]C(=O)C(=O)[O-].[Cu+2].[Cu+2].[Na+]
inactive: [1] -8.45% | [2] -13.6% | [3] 4.35% | [4] -21.8% | [5] -7.7% | [6] 8.9%

NCCNCCCNCCN
inactive: [1] 7.85% | [2] -2.4% | [3] 7.95% | [4] -2.45% | [5] 27.4% | [6] 6.45%

O=C(O)c1ccc(S(=O)(=O)c2cccc(Cl)c2)cc1
inactive: [1] 0.85% | [2] 7.8% | [3] 8.65% | [4] -18.7% | [5] -16.1% | [6] 6.45%

O=C(c1ccc(Cl)cc1)c1ccc2ccccc2c1
inactive: [1] -5.3% | [2] -8.6% | [3] 5.35% | [4] -3.4% | [5] 7.8% | [6] 4.1%

CCOC(=O)C1CCCCC1NC1CCCCC1C(=O)OCC (stereo unspecified)
inactive: [1] 4.65% | [2] -2.35% | [3] -22.9% | [4] -14.2% | [5] -16.2% | [6] 8.9%

Cc1ccc(N=C2C(=Nc3ccc(C)cc3)N(c3ccc(C)cc3)C(=S)N2C(=O)c2ccccc2)cc1
inactive: [1] -5.4% | [2] -27.1% | [3] 7.9% | [4] 26.3% | [5] -29.6% | [6] -13.1%

CCc1[nH]c(=O)c2oc3cc4ccccc4cc3c2c1C(=O)O
inactive: [1] -43.9% | [2] -35.5% | [3] -55.6% | [4] -29.4% | [5] -17.8% | [6] -70.3%

O=C1OC2C(Cl)C3CC1C2C3 (stereo unspecified)
inactive: [1] -12.2% | [2] -9.6% | [3] -22.3% | [4] -13.2% | [5] 4.65% | [6] -31.4%

CSCCC(Nc1ncnc2nc[nH]c12)C(=O)O (stereo unspecified)
inactive: [1] -9.7% | [2] 3.05% | [3] 3.6% | [4] -12.7% | [5] 0.9% | [6] -9.5%

O=C(Nc1ccc(Cl)cc1C(F)(F)F)C(=O)C1CCCS1(=O)=O (stereo unspecified)
inactive: [1] -7.05% | [2] -10.9% | [3] -4.5% | [4] 12.9% | [5] -6.4% | [6] -8.8%

CCCCCC(N)=O
inactive: [1] 16.6% | [2] -7.05% | [3] 4.25% | [4] 15.2% | [5] 14.8% | [6] 31.8%

CCOC(=O)c1cc(-n2nnc3ccccc32)cn1C
inactive: [1] -4.7% | [2] -23.4% | [3] 0.35% | [4] -3.6% | [5] 19.4% | [6] -0.65%

Cc1cc(C)c(C(=O)CC(C)C)c(C)c1
inactive: [1] -8.15% | [2] -3% | [3] 4.2% | [4] 24.6% | [5] -3.45% | [6] -4.2%

c1csc(-c2nc3sc(-c4cccs4)nc3s2)c1
inactive: [1] 3.4% | [2] -9.75% | [3] 1.9% | [4] -18.8% | [5] -16.6% | [6] -2.4%

CCNc1nc(C)nc2c1cnn2-c1ccc(C)cc1
inactive: [1] 6.25% | [2] -3.4% | [3] 25.3% | [4] -27.5% | [5] -21.8% | [6] 7.25%

O/N=C1/COC(C(F)(F)F)(C(F)(F)F)C1
inactive: [1] -14.3% | [2] -25.4% | [3] -16.9% | [4] -38.2% | [5] -5.7% | [6] -45.5%

Cc1ccc(S(=O)(=O)OCC(c2ccccc2)C(F)(F)F)cc1 (stereo unspecified)
inactive: [1] -3.25% | [2] -14.2% | [3] 12.4% | [4] -23.7% | [5] 18.6% | [6] -1%

O=C(O)c1cccc2c1C1CCC2c2cccc(C(=O)O)c21
inactive: [1] -29.2% | [2] 0.95% | [3] 15.6% | [4] 3.05% | [5] -2.6% | [6] 9.7%
